From PubChem BioAssay (NCATS)
Inconclusive results are not listed. A number with no mark means an inactive call. Activity calls are given as the source filed them. The call rests on the fitted dose curve; in most records, active means well fitted inhibition curve with a large enough effect; inconclusive means small, poorly fitted or top-dose-only effect; inactive means no such curve, though single readings can be large or run the other way.

System: Zika virus NS2B-NS3 protease (unlinked complex)
Test: Primary screen GU Rhodamine qHTS for Zika virus inhibitors: Unlinked NS2B-NS3 protease assay (AID 1347159); further: nearly all actives have a fitted effect of over 60% in size
Settings: Recombinant ZIKV NS2B-NS3 protease, Rhodamine110 substrate fluorescence; series mostly up to 107 µM; activity change, negative = inhibition: at the top concentration
In short: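 Noncovalent NS2B hydrophilic domain/NS3 protease complex (25 nM final) in 10 mM Tris-HCl pH 8.0, 0.01% Tween 20, preincubated 15 min with compounds (up to 114 microM), then 1.5 microM Rhodamine110 substrate. Fluorescence change over 15 min fitted to 4-parameter Hill.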
On the % scale 0 is the no-effect control and ±100 the full control effect; potency means the concentration at half of the fitted maximal effect.

Structure (SMILES) | activity change, negative = inhibition | Potency
CN(C)CCc1c[nH]c2ccc(CN3CCN(C)S3(=O)=O)cc12 | 32.1% | –
CCCN1CCO[C@H]2c3cc(O)ccc3OC[C@@H]21 | 53.8% | –
C[C@]12CC[C@@H](O)C[C@H]1CC[C@@H]1[C@@H]2CC[C@]2(C)C(=O)CC[C@@H]12 | 209% | –
COC(=O)C1(C)CCC(O)C2(C)c3c(O)cc(C(C)C)cc3C(O)C(OC(C)=O)C12 (stereo not given) | 11.8% [at 57.1 µM] | –
N#C[C@@H](O[C@@H]1O[C@H](CO[C@@H]2O[C@H](CO)[C@@H](O)[C@H](O)[C@H]2O)[C@@H](O)[C@H](O)[C@H]1O)c1ccccc1 | 0.396% [at 57.1 µM] | –
COc1c(C(C)C)cc2c(c1O)[C@@]1(C(=O)O)CCCC(C)(C)C1CC2 (stereo not given in full) | – | 6.31 µM (active)
CCN1CC2(COC)C3[C@@H](OC)C4C1C3(C1C[C@]3(O)[C@H](OC(=O)c5ccccc5)C1[C@]4(OC(C)=O)[C@@H](O)[C@@H]3OC)[C@H](OC)C[C@H]2O (stereo not given in full) | – | 89.1 µM (active)
CC(C)(C)c1cc(C(C)(C)C)c2c(c1)C(O)(C(F)(F)F)C(=O)O2 (stereo not given) | – | 7.94 µM (active)
COC(=O)C1(C)CCC(=O)C2(C)c3c(O)cc(C(C)C)cc3C(O)C(OC(C)=O)C12 (stereo not given) | 4.82% [at 57.1 µM] | –
O=C(N1CCOCC1)N1CCN(c2ccc(Cl)cc2)CC1 | 7.07% | –
